# Data published in PubChem BioAssay.
# Active and inactive are the calls of the source.
# Legend:
# [1] = test system: Plasmodium falciparum Sir2 (PF13_0152, Sir2A); assay: pfSir2 binders on small-molecule microarrays, primary screen, biochemical, small-molecule microarray, 635 nm fluorescence (AID 1098); conditions: small-molecule microarray binding, fluorescence 635 nm; higher = more signal;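 note: score merges spot fluorescence intensity with its signal-to-noise ratio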
# [2] = small-molecule microarray binders of probe aDKK1, primary screen, biochemical, biotinylated probe, 635/667 nm fluorescence (AID 1099); conditions: higher = more signal;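 note: score merges 667nm spot fluorescence with signal to noise across triplicate slides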
# [3] = small-molecule microarray binders of probe aCHRDL2, primary screen, biochemical, biotinylated probe, 635/667 nm fluorescence (AID 1100); conditions: higher = more signal
# [4] = splicing luciferase reporter signal modulators, primary screen, spliceosome inhibition project, cell-based, HEK293, splice +/- reporter (AID 1101); conditions: luminescence, 24 h, higher = more signal, called active from +8 up or from −8 down;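 note: HEK293 cells carrying a splicing-competent luciferase reporter gene; test concentration not given here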
# [5] = target: Fibroblast growth factor 10 (Homo sapiens) (UniProt O15520); assay: FGF10 binders on small-molecule microarrays, primary screen, biochemical, small-molecule microarray, 635 nm fluorescence (AID 1102); conditions: FGF10 binding, fluorescence 635 nm, higher = more signal
# Fibroblast growth factor 10 (Homo sapiens), sequence (O15520 whole entry, looked up): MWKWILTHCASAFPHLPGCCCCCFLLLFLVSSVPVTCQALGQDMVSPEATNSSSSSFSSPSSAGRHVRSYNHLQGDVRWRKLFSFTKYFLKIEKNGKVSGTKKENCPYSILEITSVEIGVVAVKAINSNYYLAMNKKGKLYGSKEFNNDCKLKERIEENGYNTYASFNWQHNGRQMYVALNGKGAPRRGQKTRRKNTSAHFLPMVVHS
# [6] = test system: glycogen synthase kinase-3 (GSK3A per assay name; protocol says GSK3B); assay: GSK3 binders on small-molecule microarrays, primary screen, biochemical, small-molecule microarray, 635 nm fluorescence, GSK3A (AID 1103); conditions: small-molecule microarray binding, fluorescence 635 nm; higher = more signal; note: the record names both GSK3A and GSK3B
# [7] = target: Epidermal growth factor receptor (Homo sapiens) (UniProt P00533); assay: EGFR binders on small-molecule microarrays, primary screen, biochemical, small-molecule microarray, 635 nm fluorescence (AID 1104); conditions: EGFR binding, higher = more signal;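 note: score merges 667 nm emission intensity with spot signal to noise over triplicate slides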
# Epidermal growth factor receptor (Homo sapiens), sequence (P00533 whole entry, looked up): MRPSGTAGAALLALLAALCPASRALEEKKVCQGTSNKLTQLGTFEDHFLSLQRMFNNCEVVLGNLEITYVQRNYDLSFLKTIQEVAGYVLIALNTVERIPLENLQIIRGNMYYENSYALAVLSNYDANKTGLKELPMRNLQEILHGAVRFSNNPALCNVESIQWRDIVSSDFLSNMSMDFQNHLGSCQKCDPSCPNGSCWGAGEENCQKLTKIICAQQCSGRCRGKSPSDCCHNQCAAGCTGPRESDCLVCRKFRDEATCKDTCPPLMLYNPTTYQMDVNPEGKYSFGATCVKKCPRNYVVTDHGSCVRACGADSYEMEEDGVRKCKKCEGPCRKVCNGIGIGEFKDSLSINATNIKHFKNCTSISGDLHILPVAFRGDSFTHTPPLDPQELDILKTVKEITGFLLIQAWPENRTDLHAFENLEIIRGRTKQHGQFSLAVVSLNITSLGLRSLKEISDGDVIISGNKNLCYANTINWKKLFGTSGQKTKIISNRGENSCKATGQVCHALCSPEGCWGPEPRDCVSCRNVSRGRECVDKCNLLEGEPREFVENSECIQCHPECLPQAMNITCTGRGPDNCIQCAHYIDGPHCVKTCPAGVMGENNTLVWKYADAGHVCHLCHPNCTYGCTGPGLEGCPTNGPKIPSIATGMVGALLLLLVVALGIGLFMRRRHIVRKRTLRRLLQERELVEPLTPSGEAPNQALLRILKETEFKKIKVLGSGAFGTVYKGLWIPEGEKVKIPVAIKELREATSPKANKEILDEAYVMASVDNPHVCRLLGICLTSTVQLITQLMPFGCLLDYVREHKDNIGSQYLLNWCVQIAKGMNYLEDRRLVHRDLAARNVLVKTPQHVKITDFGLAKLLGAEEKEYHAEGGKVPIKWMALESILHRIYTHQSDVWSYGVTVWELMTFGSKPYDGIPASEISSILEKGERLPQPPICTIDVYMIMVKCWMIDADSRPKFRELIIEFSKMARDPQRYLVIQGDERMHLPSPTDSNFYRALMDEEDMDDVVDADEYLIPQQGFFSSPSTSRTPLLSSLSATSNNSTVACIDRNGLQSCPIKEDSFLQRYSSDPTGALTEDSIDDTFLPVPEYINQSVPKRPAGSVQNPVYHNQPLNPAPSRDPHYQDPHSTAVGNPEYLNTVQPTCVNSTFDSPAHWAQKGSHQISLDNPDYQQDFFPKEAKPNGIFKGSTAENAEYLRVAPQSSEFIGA
# [8] = target: Follistatin-related protein 3 (Homo sapiens) (UniProt O95633); assay: FSTL3 binders on small-molecule microarrays, primary screen, biochemical, small-molecule microarray, 635 nm fluorescence (AID 1105); conditions: FSTL3 binding, higher = more signal;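 note: score merges emission near 667 nm and signal to noise per printed spot across three slides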
# Follistatin-related protein 3 (Homo sapiens), sequence (O95633 whole entry, looked up): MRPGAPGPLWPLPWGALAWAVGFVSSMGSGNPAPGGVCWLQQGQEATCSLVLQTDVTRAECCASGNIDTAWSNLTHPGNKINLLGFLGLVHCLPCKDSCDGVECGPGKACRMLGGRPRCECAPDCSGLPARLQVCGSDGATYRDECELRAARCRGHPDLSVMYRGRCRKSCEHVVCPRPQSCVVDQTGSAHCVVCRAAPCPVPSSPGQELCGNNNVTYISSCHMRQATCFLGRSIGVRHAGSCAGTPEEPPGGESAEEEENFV
# [9] = target: Dickkopf-related protein 1 (Homo sapiens) (UniProt O94907); assay: DKK1 binders on small-molecule microarrays, primary screen, biochemical, small-molecule microarray, 635 nm fluorescence scan (AID 1106); conditions: DKK1 binding, higher = more signal;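 note: score merges emission near 667 nm with signal to noise over three replicate slides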
# Dickkopf-related protein 1 (Homo sapiens), sequence (O94907 whole entry, looked up): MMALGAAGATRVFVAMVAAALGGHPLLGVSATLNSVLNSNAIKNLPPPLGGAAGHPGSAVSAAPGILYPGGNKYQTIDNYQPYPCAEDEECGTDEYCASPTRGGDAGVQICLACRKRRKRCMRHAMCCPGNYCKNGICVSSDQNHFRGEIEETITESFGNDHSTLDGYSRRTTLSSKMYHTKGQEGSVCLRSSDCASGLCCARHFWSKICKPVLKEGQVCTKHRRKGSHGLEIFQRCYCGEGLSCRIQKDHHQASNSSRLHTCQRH
# [10] = test system: Inhibin beta A chain (activin A); assay: INHBA (activin A) binders on microarrays, primary screen, biochemical, small-molecule microarray, 635 nm fluorescence scan (AID 1107); conditions: small-molecule microarray binding, higher = more signal;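 note: mouse activin A protein probed at 4.33 µg/mL on printed slides; score merges bound-protein fluorescence near 667 nm with spot signal-to-noise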
# [11] = test system: Human papillomavirus type 1a protein E7 (residues 44-93); assay: HPV1a E7 fragment binders on microarrays, primary screen, biochemical, small-molecule microarray, residues 44-93, 635 nm fluorescence (AID 1108); conditions: small-molecule microarray binding, fluorescence 635 nm; higher = more signal;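 note: E7 fragment applied at 1 µg/mL in TBST for 1 h at 4 C; score combines spot fluorescence with its signal to noise ratio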
# [12] = modulators of HCV replicon luciferase signal, primary screen, HCV replication inhibitor project, Huh7 cells, luciferase reporter (AID 1109); conditions: 48 h, higher = more signal;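 note: huh7 hepatoma cells harbouring a luciferase neomycin HCV replicon reporter; luciferase luminescence as measure of HCV replicon replication; test concentration not given here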
# [13] = target: Left-right determination factor 2 (Homo sapiens) (UniProt O00292); assay: LEFTY2 binders on small-molecule microarrays, primary screen, biochemical, small-molecule microarray, 635 nm fluorescence scan (AID 1110); conditions: LEFTY2 binding, higher = more signal
# Left-right determination factor 2 (Homo sapiens), sequence (O00292 whole entry, looked up): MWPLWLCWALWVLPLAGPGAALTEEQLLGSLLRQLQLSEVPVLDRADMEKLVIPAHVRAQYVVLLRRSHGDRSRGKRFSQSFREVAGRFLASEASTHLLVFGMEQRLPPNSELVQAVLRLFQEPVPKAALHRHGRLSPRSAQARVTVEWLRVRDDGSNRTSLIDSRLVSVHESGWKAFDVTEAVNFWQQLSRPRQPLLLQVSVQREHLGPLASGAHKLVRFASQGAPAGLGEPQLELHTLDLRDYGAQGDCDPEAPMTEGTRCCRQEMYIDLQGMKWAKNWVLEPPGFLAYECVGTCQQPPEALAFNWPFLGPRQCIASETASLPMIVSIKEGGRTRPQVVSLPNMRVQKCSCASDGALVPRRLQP
# [14] = target: Calmodulin-1 (Homo sapiens) (UniProt P0DP23); assay: CALM1 binders on microarrays, EGTA buffer, profiling panel, biochemical, small-molecule microarray, Cy5-labelled CALM1 (AID 1111); conditions: Cy5-CALM1 binding fluorescence, higher = more signal;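 note: labelled calmodulin applied in Tris saline Tween buffer holding calcium plus EGTA and DTT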
# [15] = target: Calmodulin-1 (Homo sapiens) (UniProt P0DP23); assay: calcium-bound CALM1 binders on microarrays, profiling panel, artefact control for SMM control-protein annotation, biochemical, small-molecule microarray, Cy5-labelled CALM1, plus calcium (AID 1112); conditions: Cy5-CALM1 binding fluorescence, higher = more signal;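 note: score merges spot fluorescence with signal to noise from triplicate slides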
# [16] = small-molecule microarray binders of probe aWnt5a, primary screen, biochemical, biotinylated probe, 635/667 nm fluorescence (AID 1113); conditions: higher = more signal;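 note: score merges 667 nm fluorescence intensity with signal-to-noise per printed feature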
# [17] = small-molecule microarray binders of probe aShh, primary screen, biochemical, biotinylated probe, 635/667 nm fluorescence (AID 1114); conditions: higher = more signal;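 note: probe is biotin-labelled aShh protein from a stem cell growth factor screen; measures binding of labelled protein to compounds printed on the slide; score merges feature fluorescence at 667 nm with signal-to-noise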
# [18] = small-molecule microarray binders of probe aNog, primary screen, biochemical, biotinylated probe, 635/667 nm fluorescence (AID 1115); conditions: higher = more signal;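 note: probe is biotinylated aNog protein used at 0.15 µg/mL for 1 h at 4 C; z-score combines 667 nm fluorescence of each spot with its signal to noise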
# [19] = target: Torsin-1A-interacting protein 1 (Homo sapiens) (UniProt Q5JTV8); assay: LAP1 binders from COS7 cell lysate, primary screen, small-molecule microarray, 635/667 nm fluorescence (AID 1116); conditions: COS7-hLAP1 lysate binding, 635 nm fluorescence, higher = more signal
# Torsin-1A-interacting protein 1 (Homo sapiens), sequence (Q5JTV8 whole entry, looked up): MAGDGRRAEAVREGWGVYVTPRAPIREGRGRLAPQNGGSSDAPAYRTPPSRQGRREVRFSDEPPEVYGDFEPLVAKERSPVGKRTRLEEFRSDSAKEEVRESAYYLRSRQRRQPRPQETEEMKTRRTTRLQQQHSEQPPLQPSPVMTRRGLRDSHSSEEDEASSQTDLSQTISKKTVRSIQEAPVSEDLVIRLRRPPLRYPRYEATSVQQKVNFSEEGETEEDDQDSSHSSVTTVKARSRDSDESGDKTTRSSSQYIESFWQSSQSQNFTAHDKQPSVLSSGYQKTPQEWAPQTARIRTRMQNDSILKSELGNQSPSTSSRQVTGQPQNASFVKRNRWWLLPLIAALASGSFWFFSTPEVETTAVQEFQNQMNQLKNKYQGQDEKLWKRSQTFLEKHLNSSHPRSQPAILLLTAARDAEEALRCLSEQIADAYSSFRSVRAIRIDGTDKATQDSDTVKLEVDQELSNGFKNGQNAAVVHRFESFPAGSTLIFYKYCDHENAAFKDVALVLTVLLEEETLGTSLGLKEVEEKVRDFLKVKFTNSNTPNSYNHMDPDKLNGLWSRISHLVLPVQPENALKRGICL
# [20] = target: Alpha-bungarotoxin (Bungarus multicinctus) (UniProt P60615); assay: alpha-bungarotoxin binders on microarray, profiling panel, artefact control for SMM control protein annotation, biochemical, small-molecule microarray, Alexa647 label, 635/667 nm fluorescence (AID 1117); conditions: alpha-BTX-A647 binding fluorescence, higher = more signal
# Alpha-bungarotoxin (Bungarus multicinctus), sequence (P60615 whole entry, looked up): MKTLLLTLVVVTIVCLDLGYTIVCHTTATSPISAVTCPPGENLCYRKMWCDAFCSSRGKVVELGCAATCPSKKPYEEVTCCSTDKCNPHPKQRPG
Compound,composite z-score [1],composite z-score [2],composite z-score [3],z-score [4],composite z-score [5],composite z-score [6],composite z-score [7],composite z-score [8],composite z-score [9],composite z-score [10],composite z-score [11],z-score [12],composite z-score [13],composite z-score [14],composite z-score [15],composite z-score [16],composite z-score [17],composite z-score [18],composite z-score [19],composite z-score [20]
O=C1NC(=O)C2C1C=CC(C(O)c1ccccc1)N2Nc1ccc(Cl)cc1Cl (stereo not given),1.62,0.394,0.914,-1.36 (inactive),1.14,1.27,0.531,1.27,-0.0035,0.705,1.39,-1.25,0.628,2.13,1.09,0.17,0.412,1.44,1.98,1.55
COC(=O)[C@@]1(Cc2ccccc2)[C@H]2c3cc(C(=O)N4CCCC4)n(Cc4nc5ccccc5[nH]4)c3C[C@H]2CN1C(=O)c1ccccc1,0.844,1.1,1.36,-1.52 (inactive),0.0471,1.19,-0.361,1.09,-0.137,0.831,1.43,-1.89,-0.0838,2.55,1.53,0.0003,-0.2,2.15,2.53,0.442
COC(=O)C=C(CC(O)c1cccc(Cl)c1)OC (stereo not given),-0.02,1.5,0.48,-1.12 (inactive),0.182,-0.134,-0.485,-0.374,-0.186,1.14,-0.734,-0.923,-0.17,1.27,1.01,0.23,0.506,1.93,1.99,1.51
O=C1O[C@H](c2ccccc2)[C@H](c2ccccc2)N2[C@H]1[C@@H](C(=O)Nc1nc3ccccc3s1)[C@]1(C(=O)Nc3ccc(C#CC4(O)CCCCCC4)cc31)[C@H]2c1ccc(OCCO)cc1,1.17,0.507,0.531,0.053 (inactive),1.24,1.02,0.662,0.714,0.525,0.523,0.877,-2.09,0.426,1.91,0.0521,-0.0381,-0.0446,0.287,1.55,1.77
CC(C)c1ccc(NN2C(C(O)C(c3ccccc3)c3ccccc3)C=CC3C(=O)N(c4ccccc4)C(=O)C32)cc1 (stereo not given),1.08,0.517,0.344,0.304 (inactive),1.31,1.26,0.438,1.06,0.238,0.203,1.42,-0.276,0.219,1.27,-0.147,0.0279,0.171,1.46,0.954,1.74
Cc1ccc(S[C@]2(C(=O)NCCN3CCOCC3)CC(=O)N(Cc3ccccc3Cl)[C@@H]2c2ccc(CO)cc2)cc1,0.588,-0.123,0.841,-1.38 (inactive),1,-1.4,-0.342,-0.51,-0.844,0.425,1.02,-0.815,-0.989,-0.343,0.148,-0.12,-0.0035,-0.339,0.733,-0.146
C=CCOC(=O)[C@H]1[C@@H]2C(=O)O[C@@H](c3ccccc3)[C@@H](c3ccccc3)N2[C@@H](c2ccc(OCCOC(=O)[C@H]3C[C@H]4C(=O)N5CCC[C@H]5C(=O)N4[C@H]3c3ccc(O)cc3)cc2)[C@]12C(=O)Nc1ccc(I)cc12,2.09,1.76,1.42,-1.93 (inactive),1.47,1.37,0.429,1.42,1.97,1.41,1.48,0.56,1.52,1.22,1.41,0.547,2.8,2.82,2.74,2.81
O=C1OCCC/C=C\[C@H]2OC34C=CCN(CCN5CCOCC5)C(=O)[C@H]3N(CCCO)C(=O)[C@@H]4C12 (stereo not given in full),1.37,-0.199,0.0663,0.106 (inactive),0.0487,-0.0632,-0.708,-0.621,-0.298,0.576,-0.941,-0.61,-0.27,-1.01,-0.147,-0.18,-0.26,-0.23,1.05,1.19
Cc1ccc(S[C@]2(C(=O)NCCN3CCOCC3)CC(=O)N(Cc3ccccc3)[C@@H]2c2ccc(CO)cc2I)cc1,1.41,0.361,1.11,-1.88 (inactive),-1.61,-1.12,-1.72,-1.24,-1.51,0.476,0.0104,-3.12,-0.601,-0.318,-0.431,-0.124,-0.17,0.0323,-0.914,-1.07
O=C1OCCC/C=C\[C@H]2OC34C=CCN(Cn5nnc6ccccc65)C(=O)[C@H]3N(CCCCCCO)C(=O)[C@@H]4C12 (stereo not given in full),1.53,-0.234,0.489,-1.57 (inactive),-1.41,-0.662,-0.636,-0.321,-0.774,1.12,-0.311,-0.625,-1.17,-0.824,-0.317,-0.18,-0.0035,0.599,-0.401,-0.716
CN(C)CCCNC(=O)[C@@]1(C)c2ccccc2C(=O)N(Cc2cc(F)cc(C(F)(F)F)c2)[C@H]1c1ccc(CO)cc1,1.34,-0.226,0.682,-0.249 (inactive),-1.23,-0.465,-1.63,-1.19,-0.878,0.376,-0.0947,-1.8,-1.66,-0.483,-0.643,-0.251,0.0121,0.338,-0.94,1.32
